# RE007 growth inh = less growth of the S. pombe RE007 Vpr strain; S. pombe RE007 Vpr strain, BacTiter-Glo ATP luminescence, 24 h; Potency, µM (highest dose often 92.2 µM), usual class: inhibitors; hit rate 0.21% among 360,000; AID 651644; active = well fitted falling curve with a large enough effect; inconclusive = small, poorly fitted or top-dose-only effect; inactive = no such curve, though single readings can be large or run the other way; also: nearly all actives have a fitted effect of over 50% in size
#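 Fission yeast RE007 carrying one integrated HIV-1 vpr copy, seeded at OD 0.01 in PMG+AL medium with 23 nL pinned compound. Grown 24 h at 30 degrees; viability read by BacTiter-Glo luminescence after 5 min.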
# TbPYK inhibitor = inhibitors of Trypanosoma brucei pyruvate kinase; Potency, µM (titrated, usually from 76.8 µM), actives largely listed as inhibitors; Q57TT1; hit rate 0.12% among 410,000; TbPYK enzyme, Kinase-Glo Plus ATP luminescence, 45 min; AID 624173; also: nearly all actives have a fitted effect of over 50% in size
#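 In this concentration-response screen, enzyme-free wells defined baseline while DMSO plates tracked drift. Each reaction combined TbPYK, substrate, compound and 130 uM ADP for 45 min at room temperature. Kinase-Glo Plus luminescence gave the signal.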
# AmpC no deterg = inhibitors of E. coli AmpC beta-lactamase without detergent | P00811 | Potency, µM (highest dose often 57.1 µM), usual class: inhibitors | AmpC nitrocefin hydrolysis, absorbance 480 nm, 0.0001% Triton | hit rate 0.52% among 330,000; also: nearly all actives have a fitted effect of over 20% in size
# Target sequence (P00811 whole entry, looked up): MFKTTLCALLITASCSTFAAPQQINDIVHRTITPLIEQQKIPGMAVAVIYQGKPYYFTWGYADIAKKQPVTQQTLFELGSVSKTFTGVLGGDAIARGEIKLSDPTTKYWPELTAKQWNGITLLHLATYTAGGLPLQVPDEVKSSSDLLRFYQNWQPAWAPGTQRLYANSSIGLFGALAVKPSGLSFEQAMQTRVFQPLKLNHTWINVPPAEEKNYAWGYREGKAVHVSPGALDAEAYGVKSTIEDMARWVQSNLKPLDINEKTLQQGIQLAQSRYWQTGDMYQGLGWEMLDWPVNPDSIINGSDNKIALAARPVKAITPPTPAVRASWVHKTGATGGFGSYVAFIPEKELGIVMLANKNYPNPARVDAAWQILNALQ
#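 AmpC (5.3 nM in the dispensed reagent) in 20 mM phosphate pH 7.0 with 0.01% (detergent screen) or 0.0001% Triton X-100 was preincubated with compounds for 15 min at room temperature. Nitrocefin was then added from an 800 uM solution, and hydrolysis was followed at 480 nm.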
# AmpC inh detg = blocks E. coli AmpC beta-lactamase in detergent assay. P00811. AmpC hydrolysis of nitrocefin, absorbance 480 nm, 0.01% Triton. hit rate 0.041% among 370,000. Potency, µM (highest dose often 114 µM), actives largely listed as inhibitors. AID 485294; also: nearly all actives have a fitted effect of over 25% in size
#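 20 mM phosphate pH 7.0 + 0.01% (detergent screen) or 0.0001% Triton X-100; 5.3 nM AmpC reagent; cpd preinc 15 min RT; nitrocefin (800 uM stock) to start; A480 q20 s × 4 min; Activity was normalised to no-enzyme and no-compound control wells.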
# Sm TGR block = blocks Schistosoma mansoni thioredoxin glutathione reductase; Q962Y6; purified TGR, DTNB reduction, TNB absorbance 405 nm; Potency, µM (titrated, usually from 114 µM), usual class: inhibitors; hit rate 3% among 360,000; AID 485364; also: nearly all actives have a fitted effect of over 60% in size
#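 Kinetic colorimetric format: TGR-catalysed, NADPH-driven DTNB reduction monitored via TNB absorbance. Enzyme dispensed at 20 nM; compound exposure 15 min at room temperature before reaction start.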
# SARS PLpro yeast = inhibitors of SARS-CoV papain-like protease in yeast | hit rate 0.19% among 330,000 | Potency, µM (titrated, usually from 32.9 µM), usual class: activators | S. cerevisiae expressing SARS-CoV PLpro, growth rescue; calls by dose curve; also: nearly all actives have a fitted effect of over 55% in size
# A number is an active result; – = inactive; ? = inconclusive; · = no result shown; [ ] = dose if it differs, or a comment. This is a sample that favours compounds with a hit; in the whole collection about 3.3% have one here. Unless noted, calls follow the shape of the dose curve; as a rule, active = well fitted curve in the direction sought with a large enough effect; inconclusive = small, poorly fitted or top-dose-only effect, or another doubt; inactive = no such curve, though single readings can be large; an effect the other way counts as inactive or inconclusive.
SMILES,RE007 growth inh,TbPYK inhibitor,AmpC no deterg,AmpC inh detg,Sm TGR block,SARS PLpro yeast
O=C1NN(c2cccc(Br)c2)C(=O)/C1=C\c1ccccc1,–,?,–,–,50µM,–
Cc1cccc(N2C(=O)CC(N3CCC(c4nc5ccccc5[nH]4)CC3)C2=O)c1 (stereo not drawn),28µM,–,–,–,35µM,–
CCOc1ccc(NC(=O)CC2C(=O)N(c3ccc(F)cc3)C(=O)N2Cc2ccc(OC)c(OC)c2)cc1 (stereo not drawn),·,–,·,–,–,·
CCCCN(C(=O)Cn1ncc(Cl)c(Cl)c1=O)c1c(N)n(CC(C)C)c(=O)[nH]c1=O,–,–,–,–,4.5µM,–
COc1cc(OC)c(NC(=O)C(c2ccccc2)N2Cc3ccccc3C2=O)cc1Cl (stereo not drawn),·,–,·,–,–,·
CCOC(=O)/C=C/C(=O)OCC(=O)Nc1cccc(Br)c1,–,–,–,–,18µM,–
COc1ccc2c(c1)c(C(=O)CN1CCC3(CC1)OCCO3)c(C)n2C,–,–,–,–,–,–
Cc1cc(C)c(C#N)c(OCC(=O)c2ccccc2)n1,–,–,–,–,–,–
O=C(CSc1nccc(=O)[nH]1)N1N=C2/C(=C/c3ccco3)CCCC2C1c1ccco1 (stereo not drawn),–,–,–,–,22µM,–
COc1ccc(OC)c(NC(=O)CN(c2ccccc2OC)S(=O)(=O)c2ccc(C)cc2)c1,·,–,·,–,–,·
CCN(Cc1ccccc1)c1ncnc2c1nnn2C,·,–,·,–,–,·
CCOC(=O)/C=C/C(=O)OCC(=O)Nc1ccc(C)cc1,?,–,–[11.4 µM],–,13µM,–
COc1ccc(OC)c(-c2c3c([nH]c(=S)c2C#N)CCCC3)c1,–,?,–[2.29 µM],–,–,–
COc1ccc(N2C(=O)CC(N3CCC(n4c(=O)[nH]c5ccccc54)CC3)C2=O)cc1 (stereo not drawn),28µM,–,–,–,35µM,–
Cc1ccccc1OCC1CNC(=O)O1 (stereo not drawn),–,–,–,–,·,–
O=C(c1ccccc1)c1ccccc1N1C(=O)C=CC1=O,35µM,5µM,–,?,0.56µM,–
Cn1cnnc1SCC(=O)N1N=C(c2ccc(Cl)cc2)CC1c1ccco1 (stereo not drawn),–,–,–,–,32µM,–
COc1cccc(N2C(=O)CC(N3CCC(c4nc5ccccc5[nH]4)CC3)C2=O)c1 (stereo not drawn),35µM,–,–,–,–,–
CCCC(=O)NC(Oc1ccc(OC)cc1)C(Cl)(Cl)Cl (stereo not drawn),–,–,–,–,·,–
COc1cccc(NC(=O)N[C@@H](Cc2ccccc2)C(=O)O)c1,–,–,2.2µM,–,–,–
Cc1ncc(C[n+]2csc(CCO)c2C)c(N)n1,–[18.4 µM],–,–,?,?,–
CC1CCc2nn(CC(=O)Nc3ccccc3Cl)cc2C1 (stereo not drawn),·,–,·,–,–,·
Cc1ccc(S(=O)(=O)CC(=O)c2ccccc2)cc1,–,–,–,–,–,–
CCc1nc2ccccc2c(C(=O)Oc2cccc3cccnc23)c1C,–,–,–,–,–,–
CCCCCCCNC(=O)C1(CC2CC(c3ccc(Cl)cc3)=NO2)CCNCC1 (stereo not drawn),–,–,–,–,40µM,–
SMILES,RE007 growth inh,TbPYK inhibitor,AmpC no deterg,AmpC inh detg,Sm TGR block,SARS PLpro yeast
CCOc1cc(NS(=O)(=O)c2ccccc2)c(OCC)cc1NC(=O)c1ccco1,–,–,–,–,32µM,–
CCN(CC)CCN1C(=O)C(=O)/C(=C(/O)c2c(C)[nH]c(C(=O)OC)c2C)C1c1ccc(C)o1 (stereo not drawn),–,–,–,–,20µM,–
CCCc1ccc(C2Sc3ccccc3NC3=C2C(=O)c2ccccc23)cc1 (stereo not drawn),·,–,·,–,–,·
COc1ccc(O)c(C(=O)c2cnn(S(=O)(=O)c3ccc(C)cc3)c2)c1,–,–,–,?,35µM,–
CCc1ccccc1N(CC)C(=O)c1c(C)oc2ncn(C)c(=O)c12,·,–,·,–,–,·
Cn1c(=O)c(C(=O)NNC(=O)c2ccccc2Cl)c(O)c2ccccc21,–,–,–,–,–,–
CCn1c(C(=O)N2CCCC(C(=O)NCCCc3ccccc3)C2)cc2sccc21 (stereo not drawn),–,–,–,–,–,–
Cc1ccc(O)c2ncccc12,·,–,·,·,·,·
Cc1c2cnn(-c3ccccc3)c(=O)c2c(C)n1CCCC(=O)Nc1cc(F)ccc1F,·,–,·,–,–,·
Cc1ccc(S(=O)(=O)CNC(=S)c2cccc(C)c2)cc1,–,–,–,–,3.5µM,–
Cc1ccc(/C=C/C(=O)Nc2ccc(Oc3ccccc3)cc2)o1,–,?,–,–,18µM,–
O=C(N/N=C/C(Br)=C/c1ccccc1)C(O)c1ccccc1 (stereo not drawn),–,–,–,–,–,–
CCOc1ccc(CNC(=O)Nc2ccc3c(c2)N(C)C(=O)c2ccccc2S3)cc1,·,–,·,–,–,·
O=C(c1cc(-c2ccco2)on1)N1CCN(c2ccccc2)CC1,–,–,3.2µM,–,–,–
CCN(CC)c1ccc(NC2=C(Cl)C(=O)c3ccccc3C2=O)cc1,?,–,–,?,2.2µM,–
COc1ccc(C(C)=O)cc1COC(=O)CNC(=O)c1ccc(Cl)cc1,–,–,–,–,3.16µM,–
O=C(CSc1ccccn1)Nc1nc2ccccc2s1,–,–,–,–,–,–
COc1ccc(C(=S)NCS(=O)(=O)c2ccc(C)cc2)cc1,–,–,–,?,2.5µM,–
Cc1ccc(-c2n[nH]c(=S)n2-c2ccccc2)cc1,–,?,–,–,–,–
CCOC(=O)c1c(NC(=O)CCCOc2ccc(Cl)cc2)sc2c1CCC2,·,–,·,–,–,·
COc1ccc(-c2nnc(NC(=O)c3ccc4c(c3)OCCO4)o2)cc1,–,–,–,–,–,–
CN(C)S(=O)(=O)c1ccc2c(c1)C(=O)c1cc(S(=O)(=O)N(C)C)ccc1CC2,·,–,–,–,–,–
CN(C)Cc1cc(C(C)(C)C)c(O)c(C(C)(C)C)c1,–,–,–,–,22µM,–
Cc1ccc(CNc2nc(-c3ccco3)nn2S(C)(=O)=O)cc1,·,–,·,–,–,·
CCOCCCNC(=S)N1C2CCC1CC(NC(=O)NC1CCCCC1)C2 (stereo not drawn),–,–,0.32µM,–,–,–
O=C(O)c1ccc(N/N=C/C(Br)=C/c2ccccc2)cc1,–,–,–,–,1.1µM,–
COc1ccc(CCn2c(-c3ccc(Cl)cc3)n[nH]c2=S)cc1OC,–,?,–,–,–,–

# Source: PubChem
